Data taken from article PMC10812921, “Transcriptional Coactivator BOB1 (OBF1, OCA-B) Modulates the Specificity of DNA Recognition by the POU-Domain Factors OCT1 and OCT2 in a Monomeric Configuration”.

Columns and labels:
POU1 (OCT1 POU domain) = POU1 (OCT1 POU domain) (human, UniProt P14859 260-458); test: EMSA-SELEX-seq; no BOB1; 20 mM Tris-HCl pH 7.6, 140 mM NaCl, 10% glycerol, 0.5 mM EDTA, 0.05% Triton X-100, 0.1 mg/mL BSA, 0.1 mg/mL poly(dI-dC), 5 mM DTT, room temperature, 20 min; high values mean tight binding; settings: protein: recombinant; dsDNA, one strand shown
Outline: (§1)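 Binding preference means the percentage of sequenced 8-mers matching a motif pattern. Tagged POU-domain proteins (30 ng), expressed in E. coli BL21, purified under denaturing conditions and renatured, were mixed with 300 ng of a PCR-amplified double-stranded random 35-nt library, with or without 28 ng coactivator protein, for 20 min at RT in 20 μL Tris–HCl pH 7.6 binding buffer. Selection was repeated over four rounds of excising complex bands from native 6% PAGE, eluting and PCR amplification, followed by Illumina sequencing.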

POU2 (OCT2 POU domain) = target: T1, POU2 (OCT2 POU domain) (human, UniProt P09086 175-386); test: as above; settings: protein: recombinant; dsDNA, one strand shown
T1 sequence: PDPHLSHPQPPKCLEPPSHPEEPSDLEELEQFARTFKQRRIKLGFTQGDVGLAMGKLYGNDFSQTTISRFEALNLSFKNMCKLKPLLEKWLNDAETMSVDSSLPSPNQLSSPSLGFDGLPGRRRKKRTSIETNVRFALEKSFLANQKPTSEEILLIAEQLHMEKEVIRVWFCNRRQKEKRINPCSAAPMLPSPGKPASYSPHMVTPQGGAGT
Outline: as §1

[1] = target: POU1 (OCT1 POU domain);BOB1 (OBF1, OCA-B) (human;human, UniProt P14859;Q16633 260-458;1-256, |); test: EMSA-SELEX-seq; with BOB1 (ternary complex band); 20 mM Tris-HCl pH 7.6, 140 mM NaCl, 10% glycerol, 0.5 mM EDTA, 0.05% Triton X-100, 0.1 mg/mL BSA, 0.1 mg/mL poly(dI-dC), 5 mM DTT, room temperature, 20 min; high values mean tight binding; settings: protein: recombinant;recombinant; copies: 1;1; dsDNA, one strand shown
Outline: as §1

[2] = target: T2, POU2 (OCT2 POU domain);BOB1 (OBF1, OCA-B) (human;human, UniProt P09086;Q16633 175-386;1-256, |); test: as above; settings: protein: recombinant;recombinant; copies: 1;1; dsDNA, one strand shown
T2 sequence 1: T1 sequence
T2 sequence 2: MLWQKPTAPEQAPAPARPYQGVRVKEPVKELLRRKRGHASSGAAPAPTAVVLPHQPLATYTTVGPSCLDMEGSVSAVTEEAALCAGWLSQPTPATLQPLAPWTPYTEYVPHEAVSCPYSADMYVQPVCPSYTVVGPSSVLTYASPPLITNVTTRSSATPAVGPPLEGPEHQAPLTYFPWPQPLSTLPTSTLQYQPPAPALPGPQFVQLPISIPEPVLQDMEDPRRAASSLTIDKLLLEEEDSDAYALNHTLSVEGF
Outline: as §1

Chain of POU1 (OCT1 POU domain) (P14859 260-458): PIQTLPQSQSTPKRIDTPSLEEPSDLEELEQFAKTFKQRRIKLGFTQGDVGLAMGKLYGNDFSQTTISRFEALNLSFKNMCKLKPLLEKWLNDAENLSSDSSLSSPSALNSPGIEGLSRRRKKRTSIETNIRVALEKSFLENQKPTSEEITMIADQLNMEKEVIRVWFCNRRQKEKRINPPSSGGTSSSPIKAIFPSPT

Row | Sequence | binding signal (POU1 (OCT1 POU domain)) | binding signal (POU2 (OCT2 POU domain)) | binding signal [1] | binding signal [2]
1 | AGGGCAAC | 0.0214 % of ANNNNAAN 8-mers | 0.0219 % of ANNNNAAN 8-mers | 0.0172 % of ANNNNAAN 8-mers | 0.0173 % of ANNNNAAN 8-mers
2 | ACGCGAAC | 0.0103 % of ANNNNAAN 8-mers | 0.0121 % of ANNNNAAN 8-mers | 0.0109 % of ANNNNAAN 8-mers | 0.0165 % of ANNNNAAN 8-mers
3 | ATCTAAAA | 0.0564 % of ANNNNAAN 8-mers | 0.0524 % of ANNNNAAN 8-mers | 0.0535 % of ANNNNAAN 8-mers | 0.0669 % of ANNNNAAN 8-mers
4 | ATCGTAAC | 0.0236 % of ANNNNAAN 8-mers | 0.0288 % of ANNNNAAN 8-mers | 0.0238 % of ANNNNAAN 8-mers | 0.0322 % of ANNNNAAN 8-mers
5 | AGTAGAAG | 0.0404 % of ANNNNAAN 8-mers | 0.0391 % of ANNNNAAN 8-mers | 0.0336 % of ANNNNAAN 8-mers | 0.0297 % of ANNNNAAN 8-mers
6 | AAAGTAAG | 0.0641 % of ANNNNAAN 8-mers | 0.0685 % of ANNNNAAN 8-mers | 0.0851 % of ANNNNAAN 8-mers | 0.0834 % of ANNNNAAN 8-mers
7 | AGGACAAA | 0.045 % of ANNNNAAN 8-mers | 0.046 % of ANNNNAAN 8-mers | 0.0453 % of ANNNNAAN 8-mers | 0.0371 % of ANNNNAAN 8-mers
8 | AGCCCAAT | 0.0168 % of ANNNNAAN 8-mers | 0.019 % of ANNNNAAN 8-mers | 0.0226 % of ANNNNAAN 8-mers | 0.0231 % of ANNNNAAN 8-mers
9 | AGCACAAA | 0.0256 % of ANNNNAAN 8-mers | 0.0242 % of ANNNNAAN 8-mers | 0.0277 % of ANNNNAAN 8-mers | 0.033 % of ANNNNAAN 8-mers
10 | ACCAGAAG | 0.0137 % of ANNNNAAN 8-mers | 0.0167 % of ANNNNAAN 8-mers | 0.018 % of ANNNNAAN 8-mers | 0.0215 % of ANNNNAAN 8-mers
11 | AAAGTAAC | 0.0439 % of ANNNNAAN 8-mers | 0.0437 % of ANNNNAAN 8-mers | 0.0605 % of ANNNNAAN 8-mers | 0.0537 % of ANNNNAAN 8-mers
12 | ATACCAAA | 0.0397 % of ANNNNAAN 8-mers | 0.0541 % of ANNNNAAN 8-mers | 0.041 % of ANNNNAAN 8-mers | 0.038 % of ANNNNAAN 8-mers
13 | AGCGGAAG | 0.0202 % of ANNNNAAN 8-mers | 0.0196 % of ANNNNAAN 8-mers | 0.0215 % of ANNNNAAN 8-mers | 0.0173 % of ANNNNAAN 8-mers
14 | AGGCAAAG | 0.146 % of ANNNNAAN 8-mers | 0.0783 % of ANNNNAAN 8-mers | 0.258 % of ANNNNAAN 8-mers | 0.13 % of ANNNNAAN 8-mers
15 | ACTAAAAA | 0.0439 % of ANNNNAAN 8-mers | 0.0409 % of ANNNNAAN 8-mers | 0.0468 % of ANNNNAAN 8-mers | 0.0388 % of ANNNNAAN 8-mers
16 | AAAATAAT | 0.178 % of ANNNNAAN 8-mers | 0.212 % of ANNNNAAN 8-mers | 0.153 % of ANNNNAAN 8-mers | 0.155 % of ANNNNAAN 8-mers
17 | AACGGAAC | 0.0187 % of ANNNNAAN 8-mers | 0.0201 % of ANNNNAAN 8-mers | 0.025 % of ANNNNAAN 8-mers | 0.0206 % of ANNNNAAN 8-mers
18 | AGTCGAAA | 0.0431 % of ANNNNAAN 8-mers | 0.0414 % of ANNNNAAN 8-mers | 0.0324 % of ANNNNAAN 8-mers | 0.0322 % of ANNNNAAN 8-mers
19 | AGTACAAG | 0.029 % of ANNNNAAN 8-mers | 0.0253 % of ANNNNAAN 8-mers | 0.0359 % of ANNNNAAN 8-mers | 0.0297 % of ANNNNAAN 8-mers
20 | AGGCTAAG | 0.0362 % of ANNNNAAN 8-mers | 0.0414 % of ANNNNAAN 8-mers | 0.0312 % of ANNNNAAN 8-mers | 0.0446 % of ANNNNAAN 8-mers
21 | AGAGTAAT | 0.0648 % of ANNNNAAN 8-mers | 0.0777 % of ANNNNAAN 8-mers | 0.0499 % of ANNNNAAN 8-mers | 0.0537 % of ANNNNAAN 8-mers
22 | ATTCCAAG | 0.045 % of ANNNNAAN 8-mers | 0.0512 % of ANNNNAAN 8-mers | 0.032 % of ANNNNAAN 8-mers | 0.0446 % of ANNNNAAN 8-mers
23 | AATCAAAT | 0.295 % of ANNNNAAN 8-mers | 0.212 % of ANNNNAAN 8-mers | 0.419 % of ANNNNAAN 8-mers | 0.301 % of ANNNNAAN 8-mers
